The full ranking holds about 33,000 sequences; the median of “E-score (-0.5 to 0.5)” is about -0.016, and the highest 2% start at about 0.31. This excerpt belongs to a sample that is enriched for the highest values.
molecular target: Cst6 (UniProt P40535); assay: PBM E-score (8-mer binding enrichment) (E-score (-0.5 to 0.5)); higher = stronger / more preferred TF binding; conditions: protein concentration: 200 nM; construct: GST-DNA-binding domain
Procedure, shortened: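 E-scores (a modified Wilcoxon-Mann-Whitney statistic) were assigned by the Universal PBM Analysis Suite to every ungapped eight-base word pooled with its reverse complement. The input came from universal all-10-mer Agilent arrays made double-stranded by primer extension and probed with GST-tagged yeast transcription factors at about 100-200 nM. Fluorescent anti-GST detected bound protein, and masliner normalised the scans.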

Sequence of UniProt P40535 (P40535 whole entry, the tested form may be a part): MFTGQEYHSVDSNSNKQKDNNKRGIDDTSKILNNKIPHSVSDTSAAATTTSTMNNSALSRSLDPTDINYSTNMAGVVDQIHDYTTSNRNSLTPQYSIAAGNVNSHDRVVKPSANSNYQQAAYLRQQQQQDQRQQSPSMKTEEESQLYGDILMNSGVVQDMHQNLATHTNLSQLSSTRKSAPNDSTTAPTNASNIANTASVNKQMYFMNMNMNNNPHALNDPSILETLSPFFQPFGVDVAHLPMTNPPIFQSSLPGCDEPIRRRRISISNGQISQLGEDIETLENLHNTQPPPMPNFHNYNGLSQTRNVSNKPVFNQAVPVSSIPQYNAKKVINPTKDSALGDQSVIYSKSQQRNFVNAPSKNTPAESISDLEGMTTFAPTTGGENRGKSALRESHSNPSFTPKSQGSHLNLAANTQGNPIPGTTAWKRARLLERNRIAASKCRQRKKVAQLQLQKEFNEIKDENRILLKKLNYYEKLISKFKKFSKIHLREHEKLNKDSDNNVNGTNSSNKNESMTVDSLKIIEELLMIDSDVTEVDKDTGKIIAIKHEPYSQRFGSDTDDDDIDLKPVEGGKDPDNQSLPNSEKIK

| Sequence | PBM E-score |
| --- | --- |
| TGCGTAAA | 0.218 |
| CCCACGGG | -0.214 |
| GCGCAATA | -0.079 |
| AAATAAAG | 0.104 |
| AGTATGAC | 0.354 |
| ACGTCAAT | 0.455 |
| ACGATGTC | 0.0231 |
| AACATCAT | 0.378 |
| ATCGTCTC | -0.0844 |
| GGCGTCTA | 0.0648 |
| ATCAATGA | 0.35 |
| GTGATGGA | 0.0419 |
| CAATATTC | -0.0581 |
| AAATGATT | 0.294 |
| GAGCGTCA | 0.271 |
| AGCCGCAC | 0.188 |
| CGTGAGAG | -0.269 |
| GTCACTTA | 0.331 |
| AAGGGGCA | -0.178 |
| CTAACGTC | 0.356 |
| AATGATTA | 0.344 |
| ACAATAGC | -0.178 |
| ACATCACA | 0.328 |
| TATGACGA | 0.424 |

| Sequence | PBM E-score |
| --- | --- |
| CGACGTAC | 0.139 |
| CTCGGACC | -0.18 |
| CTCAGTGA | 0.0623 |
| ACAATGGG | 0.0198 |
| TGGTGACA | 0.378 |
| CCACGTCG | -0.196 |
| ACGCAATG | 0.24 |
| CCTTACCA | -0.119 |
| CCCATAAA | -0.0662 |
| CCTTTTCG | 0.021 |
| AATGTCAG | -0.00168 |
| TATATTAA | 0.336 |
| ATCATACA | 0.268 |
| CATGACTC | 0.0297 |
| ATGTCAGG | 0.176 |
| AGCACGGC | 0.198 |
| CAAGGTTC | -0.155 |
| ATCCATGG | -0.138 |
| AGAGCTCA | -0.192 |
| ACATCCAA | 0.131 |
| CTACTCCC | -0.156 |
| ACGTAAAA | 0.354 |
| CTGACATA | 0.324 |
| AGCCGGGC | -0.185 |

| Sequence | PBM E-score |
| --- | --- |
| CATCATCG | 0.333 |
| ACGACGGA | 0.0762 |
| CAACACTG | 0.0167 |
| ATTTCACG | -0.00077 |
| CCGGATTC | -0.172 |
| CAGCGCCC | -0.0102 |
| GCCGTGCC | 0.308 |
| AAGACGGA | 0.00374 |
| ACTGCAGA | -0.0111 |
| GCTAACCC | -0.223 |
| ACACTACT | 0.0264 |
| ATAATGAC | 0.295 |
| CCGAGTTC | -0.063 |
| GCTTAGAC | -0.195 |
| GGTTCTAC | -0.204 |
| CCGATGAC | 0.336 |
| TCCCGTCA | 0.0641 |
| CGTAATAG | 0.318 |
| AGATGATC | 0.0705 |
| GTGACCTA | 0.192 |
| GCCTTAAA | 0.151 |
| AAAGATGT | 0.13 |
| CGTCAGAC | 0.287 |
| CACATCAA | 0.162 |

| Sequence | PBM E-score |
| --- | --- |
| CCGCGCGG | 0.382 |
| ACACGTAT | 0.238 |
| CAATATAA | 0.312 |
| ATATATAC | 0.281 |
| AATATTGC | 0.257 |
| AATAATCA | 0.209 |
| ACCCTTCG | -0.0964 |
| CTAATTAC | 0.243 |
| AAACTCAC | 0.0463 |
| AGGTAAGG | -0.132 |
| GGGTTAAA | -0.06 |
| AGGTCACG | 0.0374 |
| GGACGACA | 0.0793 |
| CCGTATGC | 0.0167 |
| CAAGGCTC | -0.227 |
| CAAGTCTC | -0.247 |
| CAATGACA | 0.341 |
| ACATGACT | -0.0377 |
| AGGCTGGC | -0.195 |
| GCATAATA | 0.227 |
| CTTGCAGA | -0.138 |
| CTTACGTA | 0.466 |
| CATGACAG | 0.118 |
| TATGACAA | 0.25 |
